Measurements published in PubChem BioAssay (NCI).
About 79,000 compounds went through this panel and 15% of them were active in at least one assay; those are over-represented in the sample as a whole. Unmarked numbers belong to inactive results. Active and inactive are the calls of the source. Rule as the data show it: active = growth inhibition above about 70%; inactive = the rest.

Columns and labels:
[1] = NCI Yeast Anticancer Drug Screen. Data for the rad50 strain (AID 155);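 also: 0% = growth of vehicle-only cultures of the same strain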; conditions: S. cerevisiae rad50 strain growth inhibition, hits give high values
Outline: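 Cells are treated with compound, grown, and their growth is then scored against vehicle-only cultures of the same repair-deficient yeast strain.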

[2] = NCI Yeast Anticancer Drug Screen. Data for the mec2-1 strain (AID 157); conditions: S. cerevisiae mec2-1 strain, hits give high values
Outline: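 Compounds were applied to mec2-1 yeast cells. Their growth was then compared with that of vehicle-treated cultures to give growth inhibition.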

[3] = NCI Yeast Anticancer Drug Screen. Data for the sgs1 mgt1 strain (AID 161);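 also: 0% = growth of cultures given vehicle only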; conditions: S. cerevisiae sgs1 mgt1 strain, hits give high values
Outline: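 Yeast cells carrying a defined DNA-repair defect were exposed to test compounds. Growth inhibition was measured relative to vehicle-treated controls.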

[4] = NCI Yeast Anticancer Drug Screen. Data for the cln2 rad14 strain (AID 165);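 also: 0% = growth equal to vehicle treated cultures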; conditions: S. cerevisiae cln2 rad14 strain, hits give high values
Outline: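 Strain: cln2 rad14 yeast, altered in cell cycle control and DNA damage repair. Read-out: growth inhibition vs vehicle.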

[5] = NCI Yeast Anticancer Drug Screen. Data for the bub3 strain (AID 167); conditions: S. cerevisiae bub3 mutant strain, hits give high values
Outline: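 Part of a panel of yeast mutants defective in DNA damage repair or cell cycle regulation. Each strain is grown with compound, and inhibition is calculated relative to solvent-treated cultures.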

[6] = NCI Yeast Anticancer Drug Screen. Data for the mlh1 rad18 strain (AID 175); conditions: S. cerevisiae mlh1 rad18 strain growth inhibition, hits give high values
Outline: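 A repair-deficient yeast strain is exposed to test compound, and growth is scored relative to vehicle-treated controls.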

[7] = at 5.0 µM (retest, dose inferred, filed as 0.5)
[8] = at 50.0 µM (retest, dose inferred, filed as 5.0)

Row | SMILES | growth inhibition [1, 7] | growth inhibition [1, 8] | growth inhibition ([1]; at 50.0 µM) | growth inhibition [2, 7] | growth inhibition [2, 8] | growth inhibition ([2]; at 50.0 µM) | growth inhibition [3, 7] | growth inhibition [3, 8] | growth inhibition ([3]; at 50.0 µM) | growth inhibition [4, 7] | growth inhibition [4, 8] | growth inhibition ([4]; at 50.0 µM) | growth inhibition [5, 7] | growth inhibition [5, 8] | growth inhibition ([5]; at 50.0 µM) | growth inhibition [6, 7] | growth inhibition [6, 8] | growth inhibition ([6]; at 50.0 µM)
1 | COc1cc2c3c(c4ccc(OC)c(OC)c4c2cc1OC)CN1CCC[C@@H]1C3 | 11% | 95% (active) | 92% (active) | 8% | 99% (active) | 93.5% (active) | 15% | 96% (active) | 93% (active) | 1% | 92% (active) | 91.2% (active) | 8% | 98% (active) | 92.3% (active) |  |  | 
2 | O=C1C=C(c2ccccc2)S(=O)(=O)c2c(O)cccc21 | 88% (active) | 100% (active) | 99.6% (active) | 76% (active) | 100% (active) | 99.6% (active) | 80% (active) | 100% (active) | 99.5% (active) | 46% | 99% (active) | 99% (active) | 71% (active) | 99% (active) | 99.2% (active) |  |  | 
3 | Cc1c(N=Nc2ccc(Cl)cc2)c(-c2ccccc2)n(C2OC(CO)C(O)C(O)C2O)c(=S)c1C#N (stereo not drawn) | -9% | 89% (active) | 96.6% (active) | -13% | 96% (active) | 97.2% (active) | 18% | 48% | 97.5% (active) | 18% | 95% (active) | 97.1% (active) | -2% | 95% (active) | 97.3% (active) |  |  | 
4 | CCCCCCCCCCC[n+]1ccc(C#N)cc1 | -6% | 64% | 91.8% (active) | 10% | 84% (active) | 57.7% | 14% | 91% (active) | 92.5% (active) | 16% | 56% | 76.8% (active) | -5% | 75% (active) | 77.6% (active) | 10% | 76% (active) | 91.6% (active)
5 | CCCN1CN(C(C(=O)N[C@@H]2C(=O)N3C(C(=O)O)=C(C)CSC23)c2ccccc2)CSC1=S (stereo partly drawn) | -19% | 11% | 33.7% | -11% | 1% | -32.4% | -21% | -10% | -3.25% | -37% | -14% | 44% | -10% | -1% | -38.4% |  |  | 
6 | COc1ccc2c(c1)CCC(N1CCCC(O)C1)C2 (stereo not drawn) | 13% | 98% (active) | 48.9% | 12% | 99% (active) | 56% | 12% | 98% (active) | 87.2% (active) | 25% | 99% (active) | 23.2% | 11% | 99% (active) | 91.2% (active) | 14% | 98% (active) | 71.4% (active)
7 | Cc1cc(NC(=S)SC(C)C)ccc1Br | 5% | 99% (active) | 99.5% (active) | 0% | 100% (active) | 99.7% (active) | 2% | 99% (active) | 71.8% (active) | -19% | 99% (active) | 98.9% (active) | 7% | 99% (active) | 99.5% (active) | -3% | 99% (active) | 99.3% (active)
8 | CC(C)(C)OC(=O)N[C@H]1CC2(C=C(Cl)C(=O)C(Cl)=C2)OC1=O | 32% | 70% (active) | 86.5% (active) | 16% | 72% (active) | 80.8% (active) | 23% | 90% (active) | 90.8% (active) | 13% | 31% | 69.2% | 14% | 83% (active) | 70.4% (active) | 43% | 92% (active) | 81% (active)
9 | CCCCCCCCCCCC[n+]1ccc(C#N)cc1 | 27% | 81% (active) | 99.2% (active) | 30% | 98% (active) | 95.9% (active) | 28% | 97% (active) | -5.4% | 26% | 78% (active) | 84.4% (active) | 34% | 92% (active) | 47.8% |  |  | 
10 | CC(/C=C/c1ccc(Cl)cc1)=N\NC(N)=S | 11% | 44% | 68.2% | -1% | 29% | 69% | 1% | 59% | 49.4% | 12% | 32% | 47.1% | 1% | 38% | 50% | 16% | 54% | 60.5%
11 | CC(=O)OCC1OC(c2cccc3c2c2ccccc2n3S(=O)(=O)c2ccccc2)C(O)C1O (stereo not drawn) | 1% | 93% (active) | 17.4% | 1% | 97% (active) | -0.7% | -1% | 97% (active) | 7.15% | 2% | 98% (active) | 1.25% | 0% | 98% (active) | 7.8% |  |  | 
12 | CCCCCCCCCCCCc1ccc(S(=O)(=O)O)cc1.[Zn+2] | -2% | 55% | 78.4% (active) | 19% | 27% | 13.2% | -4% | 59% | 75.3% (active) | 3% | 38% | -49% | -8% | 35% | 6.15% | -2% | 71% (active) | 30.1%
13 | NC1OC(COC(=O)c2ccccc2)C(O)C(OC(=O)c2ccccc2)C1OC(=O)c1ccccc1 (stereo not drawn) | 0% | 97% (active) | 97% (active) | 2% | 98% (active) | 96.8% (active) | 11% | 98% (active) | 97.7% (active) | 11% | 97% (active) | 95.3% (active) | -1% | 98% (active) | 93.8% (active) |  |  | 
14 | C/C=C/C(=O)NCC(C(C)C)/[N+]([O-])=N/O (stereo not drawn) | 94% (active) | 95% (active) | 91.8% (active) | 95% (active) | 95% (active) | 93.3% (active) | 97% (active) | 97% (active) | 93.3% (active) | 80% (active) | 82% (active) | 91.2% (active) | 87% (active) | 86% (active) | 91.8% (active) |  |  | 
15 | CCCC/C=C(/CCCCOCOCCOC)[Si](C)(C)C | -1% | -1% | -13.2% | -5% | -2% | -1.8% | -1% | 6% | 15.9% | 1% | -15% | 86.1% (active) | -3% | -9% | 11.7% | -8% | 4% | 30.8%
16 | O=[N+]([O-])c1ccc(N2N=NC(CN3CCOCC3)C2N2CCOCC2)cc1 (stereo not drawn) | 5% | 42% | 77.5% (active) | 0% | 23% | 47.3% | 1% | 56% | 47.5% | 0% | 28% | 24.5% | 2% | 32% | 7.85% |  |  | 
17 | CC1CC(=O)OC(C(=O)c2ccccc2)N1c1ccc(C(F)(F)F)cc1N (stereo not drawn) | 4% | 30% | 81.6% (active) | 11% | 11% | 65% | 8% | 38% | 59.4% | 0% | 2% | 56.4% | 2% | 10% | 32.2% | 3% | 27% | 88.4% (active)
18 | CC(C)(C)c1cc(Nc2ccc([N+](=O)[O-])cc2[N+](=O)[O-])cc(C(C)(C)C)c1O | 4% | 99% (active) | -14.9% | 7% | 100% (active) | 14.3% | 6% | 99% (active) | 10.4% | -1% | 99% (active) | -45.6% | 8% | 99% (active) | -0.9% | -1% | 99% (active) | 8.45%
19 | CCC(C)NCCNc1cc(OC)cc2cccnc12 (stereo not drawn) | 10% | 13% | 42.9% | 1% | 0% | 27% | 7% | 10% | 21% | 16% | -5% | -26.6% | -1% | -1% | 35% | 10% | 33% | 51.1%
20 | COC(=O)c1cc[nH]c(=O)c1 | -150% | -166% | 9.2% | -48% | -56% | 12.2% | -62% | -68% | 11.4% | -55% | -70% | -18.8% | -71% | -86% | 0.55% |  |  | 
21 | CCCCCCCCCCCCCCCC[N+](C)(C)c1ccccc1 | 98% (active) | 98% (active) | 91.1% (active) | 98% (active) | 99% (active) | 90.7% (active) | 99% (active) | 99% (active) | 90.4% (active) | 98% (active) | 99% (active) | 86.2% (active) | 99% (active) | 99% (active) | 92.8% (active) | 98% (active) | 98% (active) | 92.2% (active)
